# In the library only some 3.1% were active in any assay of this set; here they are far more common.
# Tau fibril FP = inhibitors of human tau fibril formation | P10636 | K18 P301L tau heparin fibrillization, Alexa594 FP, 6 h | Potency, µM (series often up to 57.7 µM), actives largely listed as inhibitors | hit rate 0.39% among 280,000 | AID 1468; also: nearly all actives have a fitted effect of over 55% in size
# Target sequence (P10636 561-689 P618L limits assumed): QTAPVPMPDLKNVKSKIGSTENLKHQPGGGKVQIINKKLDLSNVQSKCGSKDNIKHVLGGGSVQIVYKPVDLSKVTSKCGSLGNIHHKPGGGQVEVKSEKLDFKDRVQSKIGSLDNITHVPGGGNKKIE
#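 Recombinant K18 P301L […], labeled with Alexa 594 at 0.24 uM over 15 uM unlabeled; heparin inducer 20 uM final; 37 C, 6 hr; FP endpoint.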
# Tau ThT inhib = blocks human tau fibril formation measured by thioflavin T. P10636. recombinant tau K18 P301L, heparin-induced fibrillization, ThT fluorescence. Potency, µM (highest dose often 57.4 µM), hits mostly inhibitors. hit rate 2.1% among 270,000. AID 1460; also: nearly all actives have a fitted effect of over 55% in size
#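 In this qHTS, human K18 P301L tau is incubated with compound and heparin for 6 hr at 37 C, and Thioflavin T fluorescence then reports fibril load.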
# Tau fluor counter = counter-screen for tau fibril formation inhibitors; tau K18 P301L Alexa594 fluorescence, heparin fibrillization; Potency, µM (titrated, usually from 57.7 µM); hit rate 0.93% among 280,000; AID 1463; also: nearly all actives have a fitted effect of over 55% in size
#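 Human tau K18 P301L (15 uM unlabeled, 0.24 uM Alexa 594-labeled) in 100 mM sodium acetate pH 7 with 20 uM heparin, 6 hr at 37 C. ThT 30 uM added, 1 hr ambient; Alexa 594 FP and total fluorescence read at 555/632 nm.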
# TRb SRC2 PPI = disrupts binding of human TR beta to SRC2. P10828. TRbeta-SRC2 peptide binding, fluorescence polarization; receptor liganded with 1 µM T3. Potency, µM (series often up to 106 µM), actives largely listed as inhibitors. hit rate 0.065% among 280,000. AID 1469; also: nearly all actives have a fitted effect of over 50% in size
# Target sequence (P10828 whole entry, looked up): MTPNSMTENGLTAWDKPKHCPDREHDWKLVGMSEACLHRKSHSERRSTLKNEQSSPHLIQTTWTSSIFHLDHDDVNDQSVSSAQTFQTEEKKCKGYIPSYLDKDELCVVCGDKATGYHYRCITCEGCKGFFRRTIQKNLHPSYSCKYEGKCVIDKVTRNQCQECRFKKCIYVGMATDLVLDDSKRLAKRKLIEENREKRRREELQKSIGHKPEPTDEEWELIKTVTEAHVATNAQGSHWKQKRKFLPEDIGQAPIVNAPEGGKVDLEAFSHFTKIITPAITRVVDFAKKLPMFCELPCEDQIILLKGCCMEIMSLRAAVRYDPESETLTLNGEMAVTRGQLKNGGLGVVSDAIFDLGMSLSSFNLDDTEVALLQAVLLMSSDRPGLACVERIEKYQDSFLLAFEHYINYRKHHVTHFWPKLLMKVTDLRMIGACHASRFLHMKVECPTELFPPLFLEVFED
#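 Compounds were added to 0.6 uM TRb ligand-binding domain and 20 nM Texas Red-labeled SRC2 peptide in Tris buffer containing 1 uM T3, incubated 5 hr at ambient temperature, then read by fluorescence polarization.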
# TexasRed fluor = Texas Red fluorescence interference in TRb-SRC2 counter-screen; TRb/SRC2 Texas Red total fluorescence interference; Potency, µM (series often up to 106 µM); hit rate 0.29% among 280,000; AID 1479; active = well fitted curve in either direction with a large enough effect; inconclusive = small, poorly fitted or top-dose-only effect
#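 Flags fluorescent or light-absorbing compounds by total fluorescence, S + 2P, at 555 nm excitation and 632 nm emission. Mixture: 20 nM Texas Red SRC2 peptide, 0.6 uM human TRb LBD, 1 uM T3, 5% DMSO; compound exposure 5 h at ambient temperature.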
# Hits are given with their value; . = inactive; ? = inconclusive; / = not tested or not shown; [ ] = dose if it differs, or a comment. Unless noted, calls follow the shape of the dose curve; as a rule, active = well fitted curve in the direction sought with a large enough effect; inconclusive = small, poorly fitted or top-dose-only effect, or another doubt; inactive = no such curve, though single readings can be large; an effect the other way counts as inactive or inconclusive.
SMILES,Tau fibril FP,Tau ThT inhib,Tau fluor counter,TRb SRC2 PPI,TexasRed fluor
COc1cccc(-c2nc(NCCc3c[nH]c4ccc(OC)cc34)c3ccccc3n2)c1,?,?,14µM[quencher],.,.
COc1ccccc1-c1cncnc1NCCN1CCOCC1,.,.,.,.,.
O=C(N/N=C\c1ccc(Sc2ccccn2)o1)c1cccc(F)c1,.,.,.,.,.
CO/N=C(/C)CCC(=O)OC[C@@H]1O[C@H](c2ccccc2)C=C[C@@H]1Oc1ccc(OC)cc1,.[11.6 µM],.[11.5 µM],.[11.6 µM],.[11.2 µM],.[11.2 µM]
CC(C)COC(=O)c1ccc2c(c1O)C(=O)c1ccccc1C2=O,.,13µM,?,.,.
COc1cccc(/C=N/NC(=O)c2ccc3nc[nH]c3c2)c1O,.,?,.,.,.
NS(=O)(=O)c1ccc(NC2=CC(c3ccc([N+](=O)[O-])cc3)N(c3ccc(S(N)(=O)=O)cc3)C2=O)cc1 (stereo unspecified),.,?,13µM[quencher],.,.
NS(=O)(=O)c1ccc(Nc2nc(-c3ccc(O)cc3)cs2)cc1,.,13µM,?,.,?
COC(=O)C1=C(C)NC(=O)/C1=C\c1cc(C)n(-c2cc(C)cc(C)c2)c1C,.,20µM,?,.,.
COc1ccc(NCC(=O)N/N=C/c2cc([N+](=O)[O-])ccc2N2CCCC2)cc1,.,11µM,?,.,.
C=CCOC(=O)CC(C)C,/,/,/,.,.
COC(=O)c1ccc(C(=O)OC)c(NC(=O)c2cc3nc(-c4ccc(C)cc4)cc(C(F)(F)F)n3n2)c1,.,.,.,.,.
c1ccc(CN2CCN(C3=Nc4cccc5cccc3c45)CC2)cc1,.,?,.,.,.
O=C(Nc1ccc(F)cc1)Nc1ccc(N2CCCC2)c(S(=O)(=O)Nc2ccccc2Cl)c1,?,.,2.8µM[quencher],.,.
N#C/C(=C/c1ccc(N2CCCCC2)o1)c1cccc(F)c1,?,12.6µM,?,.,.
O=C1CC(/C=C/c2ccc([N+](=O)[O-])cc2)=Nc2ccccc2N1,.,4µM,?,.,.
O=C(CN1c2ccccc2Sc2ccccc21)NNC(=S)Nc1ccc(Cl)cc1Cl,.,?,10µM[quencher],.,.
COc1ccc(Cl)cc1N=Nc1ncc[nH]1,.,13µM,.,.,.
COc1ccc(NS(=O)(=O)c2ccc3c(c2)[C@H]2C=CC[C@H]2[C@@H](c2ccc(C(=O)O)cc2)N3)cc1,.,25µM,?,.,.
COc1cccc(CN(Cc2ccco2)c2cnc(S(C)(=O)=O)nc2C(=O)Nc2cccc(Cl)c2C)c1,.,.,.,.,?
Cc1ccc(-c2c(C)n3c4c(=O)n(C)c(=O)n(C)c4nc3n2-c2cccc(O)c2)cc1,.,?,?,.,11µM[quencher]
O=C(NCCCO)C(=O)NCCc1ccc(Cl)cc1,.,.,.,.,.
COc1ccccc1NC1=C(Cl)C(=O)N(c2ccccc2)C1=O,.,?,.,.,.
CCOc1ccc(NC(=O)/C=C/c2ccccc2)c([N+](=O)[O-])c1,.,?,.,.,.
CC(C)c1cc(-c2nc(-c3ccccc3)no2)n[nH]1,.,?,.,.,.
SMILES,Tau fibril FP,Tau ThT inhib,Tau fluor counter,TRb SRC2 PPI,TexasRed fluor
N#CC1=C(N)n2c(s/c(=C\c3ccco3)c2=O)=C(C#N)C1c1ccco1 (stereo unspecified),?,20µM,.,.,?
O=C(O)c1cccc(-c2ccc(/C=N/Nc3ccc([N+](=O)[O-])cc3)o2)c1,.,/,16µM[quencher],.,.
Oc1ccc(Nc2nc(-c3ccc(Cl)cc3)cs2)cc1,?,4µM,7.9µM[quencher],.,.
CNC(=O)COC(=O)/C=C/c1cccc(F)c1,.,.,.,.,.
CCOc1ccc(NC(=O)CSc2nc3c([nH]c4ccccc43)c(=O)n2-c2cc(C)cc(C)c2)cc1,.,.,.,.,.
Cc1ccc(O)c(CNc2ccccn2)c1,.,.,.,.,.
O=C(Nc1ccc(Cl)cc1C(=O)N1CCCC1)c1cccc([N+](=O)[O-])c1,.,.,.,.,.
COc1ccc2[nH]cc(CCNc3nc(-c4ccccc4CN(C)C)nc4ccccc34)c2c1,.,?,?,.,.
COC(=O)C1=C(C(=O)OC)C(c2cc(Br)ccc2O)c2sc(=O)[nH]c2S1 (stereo unspecified),.,28µM,?,.,.
COc1ccc(N=C2NC(=O)/C(=C/c3ccc(O)c(OC)c3)S2)cc1,.,3.5µM,?,.,.
C/C(=N\N=C(N)N)c1cccc([N+](=O)[O-])c1,.,.,.,.,.
O=C(Nc1cccc(NC(=O)c2cccs2)c1)c1ccc([N+](=O)[O-])o1,.,/,32µM[quencher],.,.
CCN(C(=O)COC(=O)C1CCN(S(=O)(=O)c2cccs2)CC1)c1ccccc1,.,.,.,.,.
CCN(CC)S(=O)(=O)c1ccc2c(c1)N(CC(=O)N1CCN(c3cccc(C)c3)C(C)C1)C(=O)CO2 (stereo unspecified),.,.,.,.,.
O=C1CC(=O)N(Cc2cccs2)C(=O)N1,?,20µM,.,.,.
Nc1ccc(Nc2nc(-c3ccncc3)cs2)cc1,.,?,?,.,.
CSc1nc2ccc(NS(=O)(=O)c3c(Cl)cccc3Cl)cc2s1,.,?,10µM[quencher],.,.
CCOc1ccc(NC(=O)c2cc(S(=O)(=O)N3CCCCCC3)cn2C)cc1,.,.,.,.,.
CO[C@@H]1COC(=O)[C@H]2CCCN2C(=O)[C@@H](C)COC(=O)[C@H](COCc2ccccc2)NC(=O)C/C=C\[C@H]1C,.[11.6 µM],.[11.5 µM],.[11.6 µM],.[11.2 µM],.[11.2 µM]
Cc1ccc(NC(=S)NC(=O)c2ccc(-c3ccc(Cl)cc3)o2)c(O)c1,.,.,.,.,.
O=C(CNc1ccccc1)c1ccc([N+](=O)[O-])cc1,?,14.1µM,?,.,.
Cc1[nH][nH]c(=O)c1C(c1ccc(-c2ccc(Cl)c(Cl)c2)o1)c1c(C)[nH][nH]c1=O,?,8.9µM,?,14µM,.
CCCCN(CCCNC(=O)c1cc(Nc2ccc(OC)c(OC)c2)nc2ccccc12)c1ccccc1,.,.,7.08µM[quencher],.,.
CCOC(=O)N1CCN(C(=O)c2c(N)no[n+]2[O-])CC1,?,25µM,.,.,.
Cc1c(C#N)c(O)n(C)c(=O)c1N=Nc1ccc(S(N)(=O)=O)cc1,.,4µM,.,.,.
CCCCN1CCc2[nH]c(=S)[nH]c(=O)c2C1,.,.,.,.,0.708µM[quencher]
CC(C)CN(C(=O)c1cc2ccccc2o1)c1c(N)n(CC(C)C)c(=O)[nH]c1=O,.,.,.,.,.
COc1ccc2[nH]cc(CCNc3nc(-c4ccc(C(=O)N(C)C)cc4)nc4ccccc34)c2c1,.,?,16µM[quencher],.,.
CCCN1CCc2c(sc(NC(=S)NC(=O)c3ccccc3)c2C#N)C1,.,16µM,?,.,.
COC(=O)C1=C(C)N(Cc2ccc(C)cc2)C(=O)/C1=C\c1cc(OC)c(OC)c(OC)c1,.,?,.,.,.

# Bioassay records deposited in PubChem BioAssay by National Center for Advancing Translational Sciences (NCATS).
